{
  "source": "ChEMBL document CHEMBL1201862",
  "about": "“PubChem BioAssay data set” (2004)",
  "note": "Among all 56,000 sequences or so, about 2,300 (4.1%) were called active. Cut-off read from the data, not from the text of the source: active = GI50 up to about 1.1 µM and inactive = higher. The list is a sample of the results. Results with a measured potency or affinity are listed apart.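 Compound exposure: 48 hours, 5 concentrations, 96-well plates. The concentration for 50% growth inhibition is given as GI50.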",
  "data": [
    {"tested_on": "TK-10", "experiment": "NCI tumour cell line growth inhibition, 48 h", "units": {"GI50": "µM"}, "values": [
      {"substance": "[Bis(aminomethyl)ethylmethylsilane]tetrachloroplatinum(IV), CHEMBL2146192", "GI50": 13.1},
      {"substance": "[Bis(aminomethyl)tetramethylenesilane]dichloropaltinum(II), CHEMBL2146205", "GI50": 32.2},
      {"substance": "[Bis(aminomethyl)dimethylsilane]tetrachloroplatinum(IV), CHEMBL2146190", "GI50": 9.48},
      {"substance": "[Bis(aminomethyl)diethylsilane]tetrachloroplatinum(IV), CHEMBL2146203", "GI50": 13.4},
      {"substance": "mu-(1,7-nanodiamine-N,N')bis-(cis-aminedichloroplatimum (II)), CHEMBL2146215", "GI50": 62.8},
      {"substance": "[Bis(aminomethyl)pentamethylenesilane]tetrachloropaltinum(IV), CHEMBL2146204", "GI50": 17.1},
      {"substance": "[Bis(aminomethyl)dimethylsilane]dichloroplatinum (II), CHEMBL2146201", "GI50": 24.6},
      {"substance": "cis-Bis[[(trimethylsilyl)methyl]amino]tetrachloroplatinum(IV), CHEMBL2146191", "GI50": 13.2},
      {"substance": "CISPLATIN, CHEMBL11359", "GI50": 6.64},
      {"substance": "[Bis(aminomethyl)tetramethylenesilane]tetrachloropaltinum(IV), CHEMBL2146189", "GI50": 9.91},
      {"substance": "[Bis(aminomethyl)pentamethylenesilane]dichloropaltinum(II), CHEMBL2146202", "GI50": 12.7}
    ]}
  ]
}
